Assay [1] has as its target Tyrosine-protein kinase receptor UFO (Homo sapiens) (UniProt P30530). The conditions noted are these: at 1 µM.
Assay [2] deals with Tyrosine-protein kinase Blk (Homo sapiens) (UniProt P51451). The following applies: at 0.1 µM.
Assay [3] shares this target. The following applies: at 1 µM.
Assay [4] concerns the target T1, Cytoplasmic tyrosine-protein kinase BMX (Homo sapiens) (UniProt P51813).
T1 sequence (whole entry): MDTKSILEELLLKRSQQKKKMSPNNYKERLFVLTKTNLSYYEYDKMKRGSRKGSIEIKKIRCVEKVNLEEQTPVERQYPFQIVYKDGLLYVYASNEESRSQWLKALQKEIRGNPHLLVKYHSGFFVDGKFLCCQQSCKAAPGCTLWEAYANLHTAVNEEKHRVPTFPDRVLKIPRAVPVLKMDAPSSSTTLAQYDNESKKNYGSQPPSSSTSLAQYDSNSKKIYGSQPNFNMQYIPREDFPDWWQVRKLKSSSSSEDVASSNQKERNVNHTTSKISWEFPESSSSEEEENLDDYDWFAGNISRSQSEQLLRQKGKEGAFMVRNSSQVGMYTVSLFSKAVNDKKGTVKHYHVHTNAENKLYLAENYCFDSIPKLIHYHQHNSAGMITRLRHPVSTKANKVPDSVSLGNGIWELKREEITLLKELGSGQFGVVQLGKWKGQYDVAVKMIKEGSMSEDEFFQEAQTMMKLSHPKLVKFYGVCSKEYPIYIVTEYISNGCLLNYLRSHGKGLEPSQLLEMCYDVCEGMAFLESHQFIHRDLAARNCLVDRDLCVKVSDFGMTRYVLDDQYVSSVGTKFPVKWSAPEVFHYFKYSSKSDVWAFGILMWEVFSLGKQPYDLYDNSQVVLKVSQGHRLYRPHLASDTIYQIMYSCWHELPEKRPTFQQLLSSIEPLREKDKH
The conditions noted are these: at 0.1 µM.

Assay [5] deals with T1, Cytoplasmic tyrosine-protein kinase BMX (Homo sapiens). The conditions noted are these: at 1 µM.
Assay [6] concerns the target Protein-tyrosine kinase 6 (Homo sapiens) (UniProt Q13882). The conditions noted are these: at 0.1 µM.
Assay [7] has the same target. The conditions noted are these: at 1 µM.
In assay [8] the target is Tyrosine-protein kinase BTK (Homo sapiens) (UniProt Q06187). The conditions noted are these: at 0.1 µM.
Assay [9] shares this target. The conditions noted are these: at 1 µM.
The target in assay [10] is Tyrosine-protein kinase CSK (Homo sapiens) (UniProt P41240). The conditions noted are these: at 0.1 µM.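 Note: value given is the averaged percent inhibition of CSK kinase activity, from the GSK PKIS kinase inhibitor set screening panel.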
Tyrosine-protein kinase CSK (Homo sapiens), sequence (P41240 2-450 limits assumed): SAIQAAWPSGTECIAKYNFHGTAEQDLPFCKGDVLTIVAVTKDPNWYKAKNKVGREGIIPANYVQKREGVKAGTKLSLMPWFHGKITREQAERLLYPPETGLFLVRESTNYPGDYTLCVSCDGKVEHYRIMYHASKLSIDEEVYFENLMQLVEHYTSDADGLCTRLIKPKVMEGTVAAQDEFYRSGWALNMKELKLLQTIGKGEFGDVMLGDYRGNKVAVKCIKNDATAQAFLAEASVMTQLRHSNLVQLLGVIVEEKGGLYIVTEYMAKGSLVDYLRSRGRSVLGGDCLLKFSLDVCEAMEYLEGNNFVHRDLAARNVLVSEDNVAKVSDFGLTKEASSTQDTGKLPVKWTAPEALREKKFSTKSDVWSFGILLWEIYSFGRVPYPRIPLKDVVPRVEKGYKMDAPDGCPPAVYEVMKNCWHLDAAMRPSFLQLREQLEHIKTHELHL

Protein-tyrosine kinase 6 (Homo sapiens), sequence (Q13882 whole entry, looked up): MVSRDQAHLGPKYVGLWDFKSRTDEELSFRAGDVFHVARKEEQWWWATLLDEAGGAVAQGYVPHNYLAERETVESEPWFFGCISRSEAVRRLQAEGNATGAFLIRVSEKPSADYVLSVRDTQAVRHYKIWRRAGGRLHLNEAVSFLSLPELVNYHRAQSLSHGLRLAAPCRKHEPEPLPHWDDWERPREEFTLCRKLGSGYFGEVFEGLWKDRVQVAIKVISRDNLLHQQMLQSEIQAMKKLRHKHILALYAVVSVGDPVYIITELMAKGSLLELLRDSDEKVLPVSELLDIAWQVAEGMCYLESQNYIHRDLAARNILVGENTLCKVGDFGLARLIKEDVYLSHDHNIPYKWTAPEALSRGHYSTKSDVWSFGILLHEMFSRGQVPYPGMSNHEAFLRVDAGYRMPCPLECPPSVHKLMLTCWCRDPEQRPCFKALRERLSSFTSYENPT
Tyrosine-protein kinase BTK (Homo sapiens), sequence (Q06187 whole entry): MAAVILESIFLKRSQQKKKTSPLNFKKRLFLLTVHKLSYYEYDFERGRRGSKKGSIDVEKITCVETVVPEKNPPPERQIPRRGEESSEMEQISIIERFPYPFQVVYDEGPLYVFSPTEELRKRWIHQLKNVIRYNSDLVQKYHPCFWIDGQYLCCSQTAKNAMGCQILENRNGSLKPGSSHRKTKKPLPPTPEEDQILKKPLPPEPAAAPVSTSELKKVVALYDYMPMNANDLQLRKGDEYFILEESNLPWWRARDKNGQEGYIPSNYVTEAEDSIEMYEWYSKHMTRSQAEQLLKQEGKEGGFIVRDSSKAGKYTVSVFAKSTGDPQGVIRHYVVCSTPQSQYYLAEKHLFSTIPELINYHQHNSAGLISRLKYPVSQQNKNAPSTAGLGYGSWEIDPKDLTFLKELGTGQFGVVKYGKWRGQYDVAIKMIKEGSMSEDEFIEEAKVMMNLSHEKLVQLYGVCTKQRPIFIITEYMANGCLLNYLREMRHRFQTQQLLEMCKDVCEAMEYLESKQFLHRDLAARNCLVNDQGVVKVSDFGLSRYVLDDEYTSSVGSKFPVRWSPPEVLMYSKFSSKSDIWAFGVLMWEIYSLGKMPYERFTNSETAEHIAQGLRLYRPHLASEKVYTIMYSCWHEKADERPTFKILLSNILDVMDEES
Tyrosine-protein kinase Blk (Homo sapiens), sequence (P51451 2-505 limits assumed): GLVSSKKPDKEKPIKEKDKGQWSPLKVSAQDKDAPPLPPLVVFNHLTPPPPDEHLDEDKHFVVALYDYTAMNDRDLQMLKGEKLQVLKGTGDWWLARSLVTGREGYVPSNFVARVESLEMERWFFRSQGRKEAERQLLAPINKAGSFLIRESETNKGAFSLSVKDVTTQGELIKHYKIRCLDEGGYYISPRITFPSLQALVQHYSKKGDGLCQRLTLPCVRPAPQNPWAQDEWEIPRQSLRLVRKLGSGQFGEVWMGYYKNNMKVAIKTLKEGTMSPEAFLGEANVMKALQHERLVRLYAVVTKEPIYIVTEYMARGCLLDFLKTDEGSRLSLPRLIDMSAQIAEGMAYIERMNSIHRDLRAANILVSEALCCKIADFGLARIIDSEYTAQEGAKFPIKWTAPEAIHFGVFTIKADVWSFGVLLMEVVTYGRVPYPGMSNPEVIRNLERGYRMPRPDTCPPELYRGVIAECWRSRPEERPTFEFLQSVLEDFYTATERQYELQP
Tyrosine-protein kinase receptor UFO (Homo sapiens), sequence (P30530 whole entry): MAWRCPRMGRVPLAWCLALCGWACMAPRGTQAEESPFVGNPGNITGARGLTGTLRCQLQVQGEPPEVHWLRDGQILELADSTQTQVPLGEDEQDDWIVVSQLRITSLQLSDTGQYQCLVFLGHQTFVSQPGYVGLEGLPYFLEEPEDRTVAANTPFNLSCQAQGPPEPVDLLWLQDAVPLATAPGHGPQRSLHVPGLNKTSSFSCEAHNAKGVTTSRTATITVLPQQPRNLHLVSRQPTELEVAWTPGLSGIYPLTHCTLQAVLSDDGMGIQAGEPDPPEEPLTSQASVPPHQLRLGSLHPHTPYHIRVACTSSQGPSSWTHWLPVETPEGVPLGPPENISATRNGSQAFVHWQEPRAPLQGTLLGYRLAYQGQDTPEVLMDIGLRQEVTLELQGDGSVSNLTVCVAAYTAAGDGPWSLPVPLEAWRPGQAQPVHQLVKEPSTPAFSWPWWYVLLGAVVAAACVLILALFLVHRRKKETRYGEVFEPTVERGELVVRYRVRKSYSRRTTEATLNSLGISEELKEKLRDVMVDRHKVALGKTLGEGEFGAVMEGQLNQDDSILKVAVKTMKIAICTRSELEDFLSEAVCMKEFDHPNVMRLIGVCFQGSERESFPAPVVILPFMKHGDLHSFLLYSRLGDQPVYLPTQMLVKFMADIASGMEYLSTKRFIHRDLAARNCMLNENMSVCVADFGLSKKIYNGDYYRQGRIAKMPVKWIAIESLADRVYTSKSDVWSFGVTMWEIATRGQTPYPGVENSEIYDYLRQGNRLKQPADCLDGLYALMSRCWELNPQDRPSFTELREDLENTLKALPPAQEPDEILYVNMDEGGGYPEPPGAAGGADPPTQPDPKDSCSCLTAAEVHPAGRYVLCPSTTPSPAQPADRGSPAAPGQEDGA

What is called inhibition is the relative decrease from the control value, in per cent. `Cc1nn(C)c2cc(N(C)c3ccnc(Nc4cccc(S(N)(=O)=O)c4)n3)ccc12`: the inhibition in assay [1] was -1.13%; in [2] it was 5.53%; in [3], 46.8%; in [4] it was 8.2%; in [5], 35.1%; in assay [6], 10.8%. The inhibition was 52% in assay [7], -0.96% in assay [8], 6.74% in [9] and 5.24% in assay [10].

As to `Cn1cc(C=C2C(=O)Nc3cccnc32)c2ccccc21`, the inhibition was 19.1% in [1]; 3.27% in assay [4]; 4.89% in [5]; 0.63% in assay [6]; 2.28% in assay [7]; 1.87% in assay [8]. Moreover, the inhibition in [9] came out at 3.46%; in assay [10] it was 1.5%.

For the molecule `N#Cc1c(NC(=O)c2cccc3ccccc23)sc2c1CCCC2`, the inhibition in assay [1] was -1.11%; in assay [2] it was 1.28%; in assay [3] it was 2.44%; in assay [4] it was 3.61%; in [5] it was 2.91%; in [6] it was 3.4%. The inhibition in [7] is 3.17%; in assay [8] it was -1.4%; in assay [9], 0.24%; in assay [10] it was 0.06%.

`COc1cc2c(cc1Nc1nc(N3CCc4ccccc43)c3cc[nH]c3n1)N(C(=O)CN(C)C)CC2`: the inhibition in assay [1] was 21.4%; in [2], 0.59%; in assay [3], 4.28%; in assay [4], -0.34%; in [5], 4.16%; in assay [6] it was 1.24%. The inhibition in assay [7] worked out at 0.03%; in assay [8], 1.01%; in assay [9], 2.65%; in [10], 3.07%.

Take `COc1cccc(-n2ncc3c(N/N=C/c4cccc(F)c4)ncnc32)c1`: the inhibition was 1.49% in assay [1]; -0.8% in [2]; 17.9% in assay [3]; 16.8% in assay [4]; 13.8% in [5]; -0.23% in [6]. The inhibition was 5.33% in assay [7], -5.62% in assay [8], -4.52% in [9] and 1.19% in assay [10].

For the molecule `CC1=C(C(=O)Nc2ccc3[nH]ncc3c2)C(c2ccc(Cl)c(Cl)c2)CC(=O)N1` (configuration not stated), the inhibition in assay [1] is -5.55%; in [2], 1.97%; in assay [3], 18.3%; in [4], -1.91%; in assay [5], 2.22%; in assay [6], 3.17%. The inhibition in [7] stood at 3.02%; in assay [8], 0.53%; in assay [9], 3.13%; in assay [10] it was 1.65%.

`CN(C)c1cc2c(Nc3ccc4nc(Cc5ccccc5)[nH]c4c3)ncnc2cn1`: the inhibition was -3.19% in assay [1]; 5.31% in [2]; 26.3% in [3]; 1.17% in [4]; 21.5% in [5]; 4.68% in [6]. Further, the inhibition in [7] was 6.35%; in [8], 1.64%; in assay [9], 4.82%; in assay [10], 17.4%.

In the case of `NCc1ccc(-c2nc(-c3ccc(Cl)c(O)c3)c(-c3ccncc3)[nH]2)cc1`, the inhibition in assay [1] was found to be 3.04%; in assay [2], 0.72%; in assay [3] it was 10.4%; in assay [4] it was 12.4%; in [5], 28.9%; in [6], 13.9%. The inhibition in [7] is 58.7%; in assay [8] it was 1.91%; in [9], 6.57%; in assay [10], -0.21%.

With `O=C1NC(=O)C(c2ccc(Cl)cc2)=C1Nc1ccc(Cl)c(C(=O)O)c1`, the inhibition in [1] was 7.43%; in [2] it was -0.2%; in assay [3], -2.5%; in assay [4], -4.08%; in [5], -3.08%; in assay [6] it was 0.06%. Also, the inhibition in assay [7] was -1.29%; in assay [8] it was -0.05%; in [9] it was 0.05%; in assay [10], -3.37%.

Take `NS(=O)(=O)c1ccc(N/N=C2\C(=O)Nc3ccc(C(=O)NCCc4c[nH]cn4)cc32)cc1`: the inhibition in assay [1] is 9.57%; in assay [2], 4.25%; in [3] it was 17.2%; in [4], -1.78%; in [5], 6.53%; in assay [6] it was 7.16%. For the same molecule, the inhibition was 5.31% in [7], 1.88% in assay [8], 1.29% in assay [9] and 8.17% in assay [10].

Regarding `O=C1NC(=O)C(N2CCc3ccccc32)=C1c1ccc(Cl)cc1`, the inhibition is -2.89% in assay [1]; 2.66% in assay [2]; 4.59% in assay [3]; -0.48% in assay [4]; 5.82% in assay [5]; 4.84% in [6]. The inhibition in [7] was found to be 4.71%; in assay [8], 0.29%; in [9], 0.58%; in assay [10], 3.38%.

In the case of `Cc1ccc(NC(=O)c2ccnc(N3CCCC3)c2)cc1-c1ccc(C(=O)NCC2CC2)cc1`, the inhibition in assay [1] is 1.21%; in assay [2], -1.39%; in assay [3], -0.22%; in [4], 2.83%; in [5], 4.79%; in assay [6], 4.19%. Besides, the inhibition in assay [7] was 3.04%; in assay [8], -3.6%; in assay [9], -2.42%; in assay [10] it was 2.53%.

With `Fc1cccc(COc2ccc(Nc3ncnc4cc(-c5ccc[nH]5)sc34)cc2Cl)c1`, the inhibition was -0.12% in assay [1]; -2.62% in assay [2]; 0.69% in [3]; 2.13% in assay [4]; 1.82% in [5]; 1.55% in [6]. The inhibition is 6.36% in assay [7], -5.43% in assay [8], -4.27% in assay [9] and 2.68% in assay [10].

On to `CS(=O)(=O)CCNCc1ccc(-c2ccc3ncnc(Nc4ccc(OCc5ccccc5)c(Cl)c4)c3c2)o1`, for which the inhibition in [1] was found to be 1.26%; in assay [2] it was 0.85%; in [3], 7.53%; in assay [4], 0.69%; in [5] it was 4.31%; in assay [6], 0.7%. Moreover, the inhibition in assay [7] was 14.7%; in [8], -0.28%; in assay [9], 0.13%; in assay [10], 0.67%.

For `CN1CCC(C(=O)Nc2n[nH]c3nnc(-c4ccccc4)cc23)CC1`, the inhibition in assay [2] amounted to 3.19%; in [3] it was 1.79%; in [4], 4.52%; in assay [5] it was 3.87%; in [6], 4.01%; in assay [7], 6.78%. Also, the inhibition in [8] was -0.63%; in assay [9], -0.24%; in [10], 4.02%.

For `CC(C)=Cc1cccc2c1/C(=N/Nc1ccc(S(N)(=O)=O)cc1)C(=O)N2`, the inhibition in [1] was 5.18%; in assay [2] it was 3.01%; in assay [3], 31.1%; in [4] it was -0.19%; in assay [5], 6.64%; in assay [6], 1.35%. The inhibition is -1.64% in assay [7], 1.86% in assay [8], 3.95% in assay [9] and 0.6% in assay [10].

Consider `CC1=C(C(=O)Nc2ccc3[nH]ncc3c2)C(c2ccc(F)cc2)NC(=O)N1` (configuration not stated), for which the inhibition is -2.9% in [1]; 0.5% in assay [2]; 3.91% in assay [3]; -3.23% in assay [4]; 1.24% in [5]; 1.78% in assay [6]. Moreover, the inhibition was 5.55% in [7], -0.15% in assay [8], -1.83% in assay [9] and 0.78% in assay [10].

The values above are taken from ChEMBL document CHEMBL1961873, “Compounds: GSK PKIS; Assays: Nanosyn kinase panel” (2012).
